High-throughput results: PubChem BioAssay, several laboratories
PfM18AAP inh-1: blocks P. falciparum M18 aspartyl aminopeptidase | recombinant PfM18AAP, H-Glu-NHMec fluorogenic cleavage | inhibition, % at 7.35 µM | 1.2% of 290,000 active;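 active means inhibition above the campaign mean inhibition over all tested compounds plus 3 SD, cut at about 28% in these data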;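 further: 0% = plate median of test compound wells and 100% = 2 mM ZnCl2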
PfG6PD inh: PfG6PD (Plasmodium falciparum) enzyme inhibition | PfGluPho enzyme, NADPH resazurin-diaphorase fluorescence | inhibition, % at 20 µM | 0.78% of 350,000 active | AID 504690;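 active means inhibition reaching at least a set limit at 20 µM in the primary screen, cut at about 59% in these data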;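 further: 0% = DMSO wells with substrate and 100% = DMSO wells lacking glucose-6-phosphate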
PHOSPHO1 block: inhibitors of human PHOSPHO1 phosphatase. Q8TCT1. recombinant PHOSPHO1, absorbance phosphatase assay. inhibition, % at 13.3 µM. 1.1% of 290,000 active. AID 1565; in the data active means inhibition above about 60%
H9c2 protect: myocardial damage modulation in H9c2 cells; protection from H2O2 cell death, % at 20 µM; 0.63% of 360,000 active; H9c2 cardiomyocytes, H2O2 injury protection, ATPLite, 2 h;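 active means compounds giving at least 50% protection of heart cells from peroxide-induced death in the single-dose screen, raw or plate-pattern-corrected value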;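 further: 0% = DMSO wells with peroxide and 100% = DMSO wells without peroxide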
ALR inh: blocks human ALR sulfhydryl oxidase activity; AID 485317; inhibition, % (concentration not given with the values); P55789; purified ALR, DTT oxidation, H2O2 HRP-luminol luminescence; 3.8% of 290,000 active;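 active means mean replicate inhibition above about 79%, with every replicate also reaching it, limit read from the data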
PfM18AAP inh-2: confirmation of Plasmodium falciparum M18 aspartyl aminopeptidase inhibitors; shares compounds with PfM18AAP inh-1; recombinant PfM18AAP, H-Glu-NHMec fluorogenic cleavage; inhibition, % at 7.35 µM; 28% of 2,400 active; AID 2170;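 active means mean inhibition over replicate wells above the hit cutoff set for the earlier primary screen, cut at about 29% in these data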;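 further: 0% = median of test compound wells and 100% = 2 mM ZnCl2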
CTSL1 counter: counter-screen for PFM18AAP inhibitors: confirmation of human cathepsin L inhibitors. AID 2178. shares compounds with PfM18AAP inh-1. 2,400 tested, under 10 active. purified cathepsin L1, Z-Leu-Arg-MCA fluorescence. inhibition, % at 5.96 µM;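 active means average inhibition across replicates above the hit cutoff set in the earlier primary screen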;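 further: 0% = median of test compound wells and 100% = Z-Phe-Ala-diazomethylketone 1 µM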
Target sequence (P07711 whole entry, looked up): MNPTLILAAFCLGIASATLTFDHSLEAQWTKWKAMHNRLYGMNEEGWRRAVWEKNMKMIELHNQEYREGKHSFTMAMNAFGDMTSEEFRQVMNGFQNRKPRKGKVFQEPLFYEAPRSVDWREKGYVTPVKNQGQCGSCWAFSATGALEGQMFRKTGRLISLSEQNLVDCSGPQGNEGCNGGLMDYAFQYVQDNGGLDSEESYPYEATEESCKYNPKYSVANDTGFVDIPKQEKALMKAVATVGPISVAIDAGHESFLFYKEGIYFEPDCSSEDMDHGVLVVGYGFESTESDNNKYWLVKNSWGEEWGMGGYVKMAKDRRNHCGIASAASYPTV
The depositor's hits bear a star; x = no result shown. A selection: hits, their analogues and other compounds. The true share with any hit is near 5.6%.

SMILES | PfM18AAP inh-1 | PfG6PD inh | PHOSPHO1 block | H9c2 protect | ALR inh | PfM18AAP inh-2 | CTSL1 counter
c1ccc2sc(NN=C3CCCCCC3)nc2c1 | 33* | 25 | 29 | -25 | 4 | -35 | 0
Cc1nnc(SCC(=O)NCc2cccs2)n1-c1ccccc1 | 0 | -4 | 6 | 2 | -9 | x | x
O=C(Nn1cnnc1)C1Cc2ccccc2CN1S(=O)(=O)c1ccc(F)cc1 (stereo not given) | 39* | -2 | -14 | 9 | 0 | 33* | -3
O=c1[nH]c2ccc(S(=O)(=O)NCc3ccccc3)cc2[nH]1 | -12 | -3 | 37 | 4 | -12 | x | x
CCOC(=O)c1sc(=S)n(CC)c1NC(=O)c1ccccc1 | -3 | -7 | 20 | -2 | -4 | x | x
O=C(Nc1ccccc1O)c1ccccc1O | 34* | -19 | -16 | -18 | 53 | 29* | -5
S=c1nc(NCCc2ccccc2Cl)c2ccccc2[nH]1 | 8 | -1 | 11 | -2 | 2 | x | x
CCOC(=O)C1CCN(C(=O)c2cccc(NC3=NC4CS(=O)(=O)CC4S3)c2)CC1 (stereo not given) | -6 | 8 | 18 | 7 | -14 | x | x
CCOc1ccc(CC(=O)C2C(=O)CCCC2=O)cc1OCC | 33* | 3 | 32 | 28 | 0 | -25 | -4
COc1cc(SC)ccc1C(=O)N1CCN(c2ccc(O)cc2)CC1 | 37* | 57 | 6 | 5 | 99* | -10 | -2
O=C1C2CCC(C2)C1CN1CCOCC1 (stereo not given) | x | 2 | x | 5 | x | x | x
Cc1ccccc1-n1nc2c(c1NC(=O)C1CC1)CS(=O)(=O)C2 | x | 7 | x | 0 | x | x | x
Oc1ccc(/C=N/Nc2ccnc3cc(Cl)ccc23)c(O)c1O | 49* | 53 | 12 | 37 | 2 | -61 | 7
Cc1c(C(=O)O)cccc1-c1ccc(/C=N/n2cnnc2)o1 | 35* | 5 | 31 | 6 | x | -1 | -3
O=C(C1CC(=O)N(c2ccc3c(c2)OCCO3)C1)N1CCN(c2ccccc2O)CC1 (stereo not given) | 34* | 3 | 13 | 1 | 84* | 5 | 1
Cc1cc(N/N=C/c2ccc(O)c(C)c2O)nc(-c2ccccc2O)n1 | 44* | 17 | -24 | 36 | 4 | 38* | 4
COC(=O)[C@@]1(Cc2ccccc2)[C@H]2C(=O)N(C)C(=O)[C@H]2[C@H]2CN=C(SCc3ccc(Cl)cc3)N21 | x | 20 | x | -6 | x | x | x
Cc1ccc(N2C(=O)CC(C)(C)CC2=O)cc1Cl | 3 | -10 | 34 | 5 | -34 | x | x
Cc1ccc(-c2n[nH]c(=O)c3ccccc23)cc1S(=O)(=O)N(C)CCO | -1 | -2 | 19 | 35 | -2 | x | x
O=C1CSC(=S)N1/N=C/c1c(F)cccc1F | 37* | 16 | 22 | 4 | x | -4 | 2
Cc1ccsc1C(=O)OCC(=O)NCc1cccs1 | x | 25 | x | 7 | x | x | x
COc1cc(-c2nnc(SCc3cc(=O)oc4cc(O)c(O)cc34)o2)cc(OC)c1OC | 35* | -36 | 50 | 81* | x | 2 | 5
Cc1cc(CNC(=O)c2ccc3c(c2)OCO3)c2ccccc2n1 | 33* | 1 | 42 | 8 | 7 | 10 | -3
CC(C)(C)c1ccc(-c2n[nH]c(=S)n2-c2ccccc2)cc1 | 2 | 5 | -129 | -9 | x | x | x
N#Cc1c(SCc2nc3ccccc3[nH]2)nc2c(c1C(F)(F)F)CCC2 | 0 | x | x | x | x | x | x
SMILES | PfM18AAP inh-1 | PfG6PD inh | PHOSPHO1 block | H9c2 protect | ALR inh | PfM18AAP inh-2 | CTSL1 counter
Cc1ccc(-c2ccc(SCC(=O)NC3CCCCC3)nn2)cc1 | 6 | -5 | 62* | -14 | 0 | x | x
O=C(O)c1cc(S(=O)(=O)O)cc(Nc2c3ccccc3nc3ccccc23)c1O | 35* | -30 | 27 | 3 | 31 | -27 | 0
Cc1nn(S(=O)(=O)c2ccc(Br)cc2)c(C)c1S(=O)(=O)N1CCOCC1 | 1 | -13 | 12 | -3 | 1 | x | x
Nc1nnc(CC(=O)N/N=C/c2cc([N+](=O)[O-])cc(Br)c2O)s1 | 37* | -8 | -32 | 0 | 44 | 1 | 3
Cc1cc(C)n(CCNC(=O)[C@H]2O[C@@H](n3ccc(N)nc3=O)[C@H](O)[C@@H]2O)n1 | x | x | x | 4 | x | x | x
Cc1cc(C)c(CN2CCC(N3CCC(C(=O)NCC4CCCO4)CC3)CC2)cc1C (stereo not given) | 0 | 10 | -6 | 8 | -2 | x | x
Cc1oc(-c2ccc3c(c2)OCCO3)cc1C(=O)NC(CCC(=O)O)C(=O)O (stereo not given) | 38* | -16 | 11 | -2 | 21 | -12 | 8
